Screening data: PubChem BioAssay, National Center for Advancing Translational Sciences (NCATS)
Most compounds without a hit are left out; they make up all but 1.5% or so of the library.
Caspase-7 inhib: qHTS Assay for Allosteric/Competitive Inhibitors of Caspase-7 | recombinant caspase-7, Ac-DEVD-AFC fluorescence rate | Potency, µM (titrated, usually from 57.5 µM), usual class: inhibitors | actives 0.02% (n = 75,000) | P55210; active = well fitted inhibition curve with a large enough effect in the main read-out, with a control signal flat, not every such curve was filed as active; inconclusive = small, poorly fitted or top-dose-only effect, or a change in a side signal
BRCT PPI green: qHTS Assay for Inhibitors of BRCT-Phosphoprotein Interaction (Green Fluorophore); actives 0.05% (n = 75,000); Breast cancer type 1 susceptibility protein (Homo sapiens), P38398; Potency, µM (top dose mostly 76.9 µM), hits mostly inhibitors; BRCA1 BRCT-phosphopeptide binding, green fluorescence polarization; AID 875, 2007
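Compounds were incubated for 12 min at room temperature with a complex of 100 nM fluorescein-tagged pBACH1 decapeptide and 250 nM His-tagged BRCT protein. Buffer was phosphate pH 7.3 with EDTA, DTT and Tween 20. Disruption of binding lowers the polarization signal.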
ALOX15 inhib: qHTS Assay for Inhibitors of 15-hLO (15-human lipoxygenase); Polyunsaturated fatty acid lipoxygenase ALOX15 (Homo sapiens), P16050; purified 15hLO-1, xylenol orange hydroperoxide absorbance; Potency, µM (top dose mostly 57.1 µM), hits mostly inhibitors; actives 1.4% (n = 74,000); AID 887, 2007; also: nearly all actives have a fitted effect of over 55% in size
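Purified human 15hLO-1 (40 nM final) in 25 mM Hepes pH 7.5, 0.01% Triton X-100 was preincubated with compound 15 min at room temperature, then reacted 6 min with 50 uM arachidonic acid; hydroperoxide detected by Fe-XO, 573/405 nm absorbance ratio.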
USP2a inh: qHTS Assay for Inhibitors of Ubiquitin-specific Protease USP2a | Ubiquitin carboxyl-terminal hydrolase 2 (Homo sapiens), O75604 | USP2a enzymatic assay, qHTS inhibition | Potency, µM (top dose mostly 38.3 µM), actives largely listed as inhibitors | actives 0.1% (n = 60,000) | AID 927, 2007; also: nearly all actives have a fitted effect of over 60% in size
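Inhibition is measured in a cell-free coupled assay with 20 nM USP2 core, 20 nM Ub-PLA2 and 20 uM NBD C6-HPC, 2.5 h incubation. Activity normalized to NEM control.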
BRCT PPI red: qHTS Assay for Inhibitors of BRCT-Phosphoprotein Interaction (Red Fluorophore); Potency, µM (titrated, usually from 76.9 µM), hits mostly inhibitors; actives 0.03% (n = 75,000); BRCT-phosphopeptide binding, red fluorescence polarization
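Rhodamine-labelled pBACH1 10-mer (100 nM) bound to BRCT domain (100 nM) at pH 7.3; compounds incubated 12 min room temperature, polarization read. Free peptide defines full inhibition; unlabelled decapeptide titrated as control.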
Casp1 inh: qHTS Assay for Allosteric/Competitive Inhibitors of Caspase-1; P29466; Caspase-1 enzyme, Ac-WEHD-AFC fluorogenic rate; Potency, µM (top dose mostly 57.5 µM), most hits filed as inhibitors; actives 0.03% (n = 75,000); AID 900, 2007
Large screens that a line does not name were inactive. Unless noted, calls follow the shape of the dose curve; as a rule, active = well fitted curve in the direction sought with a large enough effect; inconclusive = small, poorly fitted or top-dose-only effect, or another doubt; inactive = no such curve, though single readings can be large; an effect the other way counts as inactive or inconclusive.

Oc1ccc(/C=C\c2cc(O)cc(O)c2)cc1	ALOX15 inhib inconclusive, USP2a inh inconclusive
O=c1c2ccccc2nc2n1CCC2	ALOX15 inhib 3.16µM, USP2a inh inconclusive
C=CCn1c(=O)/c(=C/c2ccc(C)o2)s/c1=C(/C#N)C(=O)c1ccccc1	ALOX15 inhib 15.8µM
Cc1cc(C)c2c(c1)-c1c(ssc1=S)C(C)(C)N2C(=O)CSc1nncn1C	ALOX15 inhib inconclusive
O=C1CCCC=C1[C@@H](O)C1CCCCC1	none (no result: USP2a inh)
COc1cccc(-c2nc(NC3CC3)c3ccccc3n2)c1	ALOX15 inhib 25.1µM
Cc1ccc(C2C3CSCC=C3C(C#N)=C(N)C2(C#N)C#N)cc1 (configuration not stated)	ALOX15 inhib 25µM, Casp1 inh inconclusive
O=c1c2ccccc2nc2n1CCCCC2	none
CCCCc1ccc(C2C(C#N)=C(N)SC(N)=C2C#N)s1	Caspase-7 inhib inconclusive, ALOX15 inhib 0.79µM (no result: Casp1 inh)
COc1ccc(O[C@H]2C=C[C@@H](c3ccccc3)O[C@H]2CO/N=C2/c3cc(OC)ccc3O[C@@H](c3cccc(OC)c3)[C@H]2O)cc1	none (no result: USP2a inh)
COc1ccccc1CNc1nc(-c2ccc(C(=O)N(C)C)cc2)nc2ccccc12	none
CC#C[C@]1(O)CC[C@H]2[C@@H]3CCC4=CC(=O)CCC4=C3[C@H](c3ccc(N(C)C)cc3)C[C@@]21C	ALOX15 inhib 10µM
Nc1ncnc2c1ncn2C[C@@H](O)C(=O)O	none (no result: USP2a inh)
CO[C@H]1COC(=O)[C@H](C)NC(=O)[C@@H](C)COC(=O)[C@H]2CCCN2C(=O)C/C=C\[C@H]1C	none (no result: USP2a inh)
O=C(COc1ccccc1)Nn1cnc2ccccc21	ALOX15 inhib 12.6µM
O=C(O)c1cc(NCc2cccs2)ccc1N1CCOCC1	none
O=C(NCCC1=CCCCC1)C1CCCN(S(=O)(=O)c2cccc3cccnc23)C1 (configuration not stated)	ALOX15 inhib 20µM (no result: USP2a inh)
N#Cc1cc2c(nc1SCc1cccnc1)CCC2	none
NS(=O)(=O)c1ccc(Nc2nc(-c3ccc(O)cc3)cs2)cc1	ALOX15 inhib 25µM
CCOCCCn1c(C)nc2c(c1=O)c1nc3ccccc3nc1n2CCC1=CCCCC1	Caspase-7 inhib inconclusive, ALOX15 inhib 25µM, Casp1 inh inconclusive
Cc1ccc2cc3cc(C(=O)NCc4ccco4)oc3nc2c1	none
O=C(CSc1n[nH]c(-c2ccccc2)n1)c1ccc(O)c(O)c1	ALOX15 inhib 5µM (no result: USP2a inh)
COc1ccc(OC)c(S(=O)(=O)Nc2ccc(O)c(Sc3ncn[nH]3)c2)c1	ALOX15 inhib 12.6µM
O=C1C(SCCO)=C(SCCO)C(=O)c2ccccc21	Casp1 inh 15.8µM
Ic1ccc2c(c1)N(c1ccccc1)c1cc(Nc3ccc4nc5ccc(I)cc5[n+](-c5ccccc5)c4c3)ccc1N2	none (no result: USP2a inh)
CCCCCCSC1=C(C#N)C(c2ccc(O)cc2)CC(=O)N1 (configuration not stated)	ALOX15 inhib 20µM
CO[C@@H]1/C=C\CC(=O)N2CCC[C@@H]2C(=O)OC[C@@H](C)C(=O)OC[C@H]1C	none (no result: USP2a inh)
CCN(CC)C(=O)c1cc2sc3ccccc3c2s1	ALOX15 inhib 25µM
COc1ccccc1CNC(=O)Nc1cccs1	ALOX15 inhib 12.6µM (no result: USP2a inh)
O=c1c(-c2cc(F)cc(F)c2)nc2cncnc2n1Cc1ccc(F)cc1	ALOX15 inhib 7.9µM
Cc1cc(-c2ccc(N=Nc3ccc4c(S(=O)(=O)O)cc(S(=O)(=O)O)c(N)c4c3O)c(C)c2)ccc1N=Nc1ccc2c(S(=O)(=O)O)cc(S(=O)(=O)O)c(N)c2c1O	BRCT PPI green 32µM, ALOX15 inhib inconclusive, BRCT PPI red inconclusive (no result: USP2a inh)
CCN1CCc2c(sc(N)c2C#N)C1	Caspase-7 inhib inconclusive, ALOX15 inhib inconclusive (no result: Casp1 inh)
O=c1c(-c2cc(F)cc(F)c2)nc2cncnc2n1Cc1ccccc1	none
CCOC(=O)C1=C(C)NC(SCC(=O)OC)=C(C#N)C1c1ccc(C(=O)OC)cc1 (configuration not stated)	ALOX15 inhib 5.01µM
CC(=O)OCCC(C)CCC=C(C)C (configuration not stated)	ALOX15 inhib 10µM
O=C(N/N=C1/C[C@@H](O)[C@@H](O)[C@@H]2[C@@H]3C(=O)N(C[C@@H]4CCCO4)C(=O)[C@H]3CC[C@@H]12)OCc1ccccc1	none (no result: USP2a inh)
CC(C)(C)N1C(=O)[C@H]2[C@@H]3[C@H](O)C=CC(=O)[C@H]3CC[C@H]2C1=O	none (no result: USP2a inh)
COC(=O)N1[C@H](C)C=C[C@]1(Cc1ccccc1)C(=O)NCc1ccc(N(C)C)cc1	ALOX15 inhib 20µM (no result: USP2a inh)
O=C(NCCN1CCOCC1)c1ccc(-n2c(=O)c(=O)[nH]c3ccccc32)cc1	none (no result: USP2a inh)
Nc1cc(-c2ccncc2)c[nH]c1=O	ALOX15 inhib 12.6µM, Casp1 inh inconclusive
CC(C)c1ccc(NC(=O)C2CC(=O)N=C(N)S2)cc1 (configuration not stated)	ALOX15 inhib 25µM
COC(=O)C1=C(C)N(Cc2ccccc2)C2=C(C(C)=O)C(c3ccccc3)[C@@](O)(C(=O)OC)C(=O)N2C1c1ccccc1 (some centres not stated)	none (no result: USP2a inh)
O=C(N/N=C1/C[C@@H](O)[C@@H](O)[C@@H]2[C@@H]3C(=O)N(Cc4ccccc4)C(=O)[C@H]3CC[C@H]12)OCc1ccccc1	none (no result: USP2a inh)
O=C(O)[C@@H]1CCN(Cc2oc(CO)cc(=O)c2O)C1	none (no result: USP2a inh)
CC(=O)c1c(C)[nH]c(C(=O)Nc2ccc3c(c2)OCCO3)c1C	none
Cc1ccc(/C=c2\sc3nc(-c4ccccc4Br)nn3c2=O)o1	none
CC(=O)Nc1ccc(N2CCN(C(C)=O)CC2)cc1	none
N#Cc1c(N)sc(=S)c2c1CCN(Cc1ccccc1)C2	Caspase-7 inhib 12.6µM (no result: Casp1 inh)
C=CCSC1=N/C(=C\c2ccc3c(c2)OCO3)C(=O)S1	none
CCC(=O)CC(NC(=O)OC)c1ccccc1 (configuration not stated)	none (no result: USP2a inh)
CC(=O)OC[C@@H]1O[C@@H](O/N=C2/C[C@@H](O)[C@@H](O)[C@@H]3[C@@H]4C(=O)N(Cc5ccccc5)C(=O)[C@H]4CC[C@H]23)[C@H](OC(C)=O)[C@H](OC(C)=O)[C@@H]1OC(C)=O	none (no result: USP2a inh)
Cc1[nH]nc2c1C(c1ccccc1)C1=C(CC(C)(C)CC1=O)N2 (configuration not stated)	none
COc1ccc(CNC(=O)Nc2cccs2)cc1OC	none
C=CCSC1=N/C(=C\C=C\c2ccco2)C(=O)S1	Caspase-7 inhib inconclusive, ALOX15 inhib 20µM, USP2a inh inconclusive
CCOC(=O)C1=C(CSc2nc(C)ccc2C#N)OC(N)=C(C#N)C1c1cccc(OC)c1OC (configuration not stated)	ALOX15 inhib 20µM
c1cncc(CNc2cc(-c3ccoc3)ncn2)c1	ALOX15 inhib 25.1µM
